{"source": "PubChem BioAssay AID1012", "about": "(Sanford-Burnham Center for Chemical Genomics, 2008)", "note": "Among all 200,000 compounds or so, about 520 (0.26%) were called active.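 How the source made its calls: active means tissue-nonspecific alkaline phosphatase inhibition above about 50% at 20 µM in the single-dose screen (limit read from the data); inactive means the rest.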 The sample as a whole holds a higher share of actives than the screen did.", "data": [{"molecular_target": "Alkaline phosphatase, tissue-nonspecific isozyme (Homo sapiens) (UniProt P05186)", "sequence (P05186 whole entry, looked up)": "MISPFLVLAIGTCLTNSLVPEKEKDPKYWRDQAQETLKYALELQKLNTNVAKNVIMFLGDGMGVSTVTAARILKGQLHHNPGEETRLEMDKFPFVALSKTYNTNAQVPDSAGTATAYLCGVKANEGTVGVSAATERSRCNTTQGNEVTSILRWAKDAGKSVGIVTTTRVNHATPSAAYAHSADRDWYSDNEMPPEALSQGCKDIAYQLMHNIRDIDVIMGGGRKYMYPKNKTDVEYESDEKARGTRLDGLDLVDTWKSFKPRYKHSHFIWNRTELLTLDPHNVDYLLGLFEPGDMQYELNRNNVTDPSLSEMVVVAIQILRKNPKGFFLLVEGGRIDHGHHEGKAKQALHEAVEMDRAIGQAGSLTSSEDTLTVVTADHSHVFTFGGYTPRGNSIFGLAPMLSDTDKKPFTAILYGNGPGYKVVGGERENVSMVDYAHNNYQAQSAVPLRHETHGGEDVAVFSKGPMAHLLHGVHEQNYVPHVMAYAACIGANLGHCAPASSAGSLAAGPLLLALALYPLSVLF", "test": "blockers of alkaline phosphatase TNAP activity – biochemical, luminescent, no phosphate acceptor, uHTS, primary screen (AID 1012);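 further: 0% = DMSO negative control and 100% = EDTA positive control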", "settings": "purified TNAP, CDP-star luminescence, 30 min; at 20 µM; active compounds read high", "values": [{"molecule": "CCCc1nc(SCC(=O)Nc2ccc(S(=O)(=O)N(C)C)cc2)c2ccccc2n1", "inhibition": "17.6% (inactive)"}, {"molecule": "CS(=O)(=O)n1nc(-c2ccccc2)nc1NCc1ccco1", "inhibition": "-1.5% (inactive)"}, {"molecule": "COc1ccc(-c2[nH]ncc2CN(Cc2nccn2C)C(C)C)cc1F", "inhibition": "-9.7% (inactive)"}, {"molecule": "CCN(c1ccccc1)S(=O)(=O)c1ccc2[nH]c(=O)[nH]c2c1", "inhibition": "64.9% (active)"}, {"molecule": "O=C(C(=O)N1CCc2ccccc2C1)c1c[nH]c2ccccc12", "inhibition": "61% (active)"}, {"molecule": "COc1ccc(N2C(=O)C(O)C2c2ccc(C)cc2)cc1", "note": "(stereo unspecified)", "inhibition": "-8.2% (inactive)"}, {"molecule": "Cc1ccc(S(=O)(=O)N2CCN(C(=O)c3cccs3)CC2)cc1", "inhibition": "-7.6% (inactive)"}, {"molecule": "CC(Oc1ccccc1)C(=O)Nc1oc(-c2ccco2)c(-c2ccco2)c1C#N", "note": "(stereo unspecified)", "inhibition": "-18.5% (inactive)"}, {"molecule": "CC(C)(C)C1CCC(=NNC(=O)c2cc(-c3ccccc3)n[nH]2)CC1", "note": "(stereo unspecified)", "inhibition": "62.6% (active)"}, {"molecule": "CC(C)OC(=O)Cn1nc(C(F)(F)F)c2c1CCCC2", "inhibition": "0.5% (inactive)"}, {"molecule": "O=C(Nc1nnc(Cc2ccccc2)s1)c1cnccn1", "inhibition": "-2.7% (inactive)"}, {"molecule": "CCOc1ccc2nc(C(=O)N3CCCC(C)C3)sc2c1", "note": "(stereo unspecified)", "inhibition": "1.7% (inactive)"}, {"molecule": "COCCNC(=O)c1ccccc1NS(=O)(=O)c1ccc(C)c([N+](=O)[O-])c1", "inhibition": "-7.3% (inactive)"}, {"molecule": "N#C/C=C(/c1ccc(F)cc1)N1CCOCC1", "inhibition": "-8.3% (inactive)"}, {"molecule": "COc1ccc(OC)c(S(=O)(=O)Nc2cccc(-c3ccc4nncn4n3)c2)c1", "inhibition": "-5.3% (inactive)"}, {"molecule": "CCOC(=O)c1cc2c(=O)[nH]c(C(Cl)(Cl)Cl)nc2o1", "inhibition": "-11% (inactive)"}, {"molecule": "Clc1ccc(-c2cc(C3CCNCC3)[nH]n2)c(Cl)c1", "inhibition": "80.1% (active)"}, {"molecule": "COC(=O)/C(=C1\\Oc2ccc(C(C)(C)C)cc2S1)C(F)(F)F", "inhibition": "0.6% (inactive)"}, {"molecule": "CC(C)(C)C1CCC(=NNC(=O)c2ccc(Br)o2)CC1", "note": "(stereo unspecified)", "inhibition": "4.2% (inactive)"}, {"molecule": "NS(=O)(=O)c1ccc(NC(=S)NC(=O)c2cccnc2)cc1", "inhibition": "-3.6% (inactive)"}, {"molecule": "COc1ccc(NC(=O)COC(=O)c2ccncc2)c(OC)c1", "inhibition": "-9.8% (inactive)"}, {"molecule": "O=C(c1ccc(OC2CCN(Cc3ccccn3)CC2)cc1)N1CCCCCC1", "inhibition": "-6% (inactive)"}, {"molecule": "CCCCNC(=O)N1CCN(S(C)(=O)=O)CC1", "inhibition": "-6.4% (inactive)"}, {"molecule": "CC(=O)Nc1ccc(C(=O)CSc2nc3ccc(C)cc3[nH]2)cc1", "inhibition": "-33.5% (inactive)"}, {"molecule": "COc1ccc(-c2[nH]ncc2CN(C)Cc2c(C)n[nH]c2C)c(OC)c1", "inhibition": "-8.9% (inactive)"}, {"molecule": "COCCn1c(N)c(N(Cc2ccccc2)C(=O)C2CCCCC2)c(=O)[nH]c1=O", "inhibition": "-0.9% (inactive)"}, {"molecule": "O=C(CSc1nnc(-c2ccncc2)n1-c1ccc(Cl)cc1)Nc1ccc(C(=O)O)cc1", "inhibition": "0.2% (inactive)"}, {"molecule": "Cc1ccc(NC(=O)COC(=O)CCc2nc3ccccc3n2-c2ccccc2)c(C)c1", "inhibition": "-12.9% (inactive)"}, {"molecule": "Cn1cccc1/C=C1\\SC(=O)N(CC(=O)Nc2ccc(F)cc2)C1=O", "inhibition": "-0.3% (inactive)"}, {"molecule": "Cc1cc(C)c(C#N)c(SCC(=O)NN2CC(=O)N(c3ccccc3F)CC2=O)n1", "inhibition": "-6.4% (inactive)"}, {"molecule": "Cc1ccc(C(=O)NC(=S)Nc2ccc3[nH]c(=O)[nH]c3c2)cc1C", "inhibition": "-9.4% (inactive)"}, {"molecule": "O=C(NCc1ccc(F)cc1)C(c1ccccc1)N(C(=O)c1csnn1)C1CC1", "note": "(stereo unspecified)", "inhibition": "-11.9% (inactive)"}, {"molecule": "O=C(OCc1nc2ccccc2[nH]1)C1CCCCC1", "inhibition": "-36% (inactive)"}, {"molecule": "Cc1ccccc1CC1(CO)CCCN(C(=O)c2cc(-c3ccccc3)no2)C1", "note": "(stereo unspecified)", "inhibition": "-4.5% (inactive)"}, {"molecule": "O=C(Cc1ccccc1)Nc1cccc(C(=O)N/N=C/c2ccco2)c1", "inhibition": "-4.3% (inactive)"}, {"molecule": "CCCC(c1nnnn1C(C)(C)C)N1CCN(Cc2ccccc2)CC1", "note": "(stereo unspecified)", "inhibition": "-1.2% (inactive)"}, {"molecule": "COc1ccc(N2C(=O)CC(Sc3n[nH]c(-c4ccc(C)cc4)n3)C2=O)cc1", "note": "(stereo unspecified)", "inhibition": "43.8% (inactive)"}, {"molecule": "CCOc1ccc(/C=N/OCC(=O)NCc2cccs2)cc1", "inhibition": "2.3% (inactive)"}, {"molecule": "CCOC(=O)c1c(NC(=O)C2CCN(S(=O)(=O)c3ccc(Cl)cc3)CC2)sc2c1CCCC2", "inhibition": "-6% (inactive)"}, {"molecule": "CCn1c(SCc2ccccc2)nc2c(c1=O)SCC2", "inhibition": "-14% (inactive)"}, {"molecule": "COc1ccc(C)cc1NC(=O)NCc1ccccn1", "inhibition": "-12.1% (inactive)"}, {"molecule": "Cc1ccc(C(=O)OC2CCCN(C)C2)cc1", "note": "(stereo unspecified)", "inhibition": "-10.2% (inactive)"}, {"molecule": "COc1cc2[nH]c(=O)n(Cc3ccc(C(=O)NC4CCN(Cc5ccccc5)CC4)cc3)c(=O)c2cc1OC", "inhibition": "1.5% (inactive)"}, {"molecule": "COc1ccc(/C=N/NC(=O)c2ccncc2)cc1CN1CCCc2ccccc21", "inhibition": "-28.5% (inactive)"}, {"molecule": "COc1ccc(Cc2n[nH]c(=S)n2NC(=O)Nc2ccc(C)cc2)cc1", "inhibition": "-16.9% (inactive)"}, {"molecule": "CCCCN(C)c1ccc([N+](=O)[O-])cc1", "inhibition": "13.3% (inactive)"}, {"molecule": "CCCCOc1ccc(N(CC(=O)NC(C)C)C(=O)CCC(=O)Nc2ccccn2)cc1", "inhibition": "-3.6% (inactive)"}, {"molecule": "CN(c1ccccc1)S(=O)(=O)c1ccc(Cl)c(C(=O)OCC(N)=O)c1", "inhibition": "-4.4% (inactive)"}, {"molecule": "O=C(COC(=O)/C=C/c1cn(-c2ccccc2)nc1-c1cccnc1)Nc1ccc(Cl)cc1Cl", "inhibition": "-8.8% (inactive)"}, {"molecule": "O=C(Cn1c(N2CCN(C/C=C/c3ccccc3)CC2)nc2ccccc21)c1ccccc1", "inhibition": "5.4% (inactive)"}, {"molecule": "COc1ccc(C/C(N)=N/OC(=O)c2ccco2)cc1OC", "inhibition": "-7.5% (inactive)"}, {"molecule": "COc1ccccc1Cn1c(C)nnc1-c1cnn(C)c1N", "inhibition": "-14% (inactive)"}, {"molecule": "COc1ccc(Cn2c(-c3ccc(Cl)cc3)c[n+]3ccccc23)cc1", "inhibition": "-2.5% (inactive)"}, {"molecule": "C#CCOCCOCCOCCNc1nc(N2CCN(C(=O)[C@H](CCC(=O)O)n3cc(C(N)CO)nn3)CC2)nc(N2CCN(C(=O)[C@H](Cc3ccc(O)cc3)n3cc(C(N)[C@H](C)CC)nn3)CC2)n1", "note": "(stereo partly specified)", "inhibition": "-7.8% (inactive)"}, {"molecule": "CC1CCN(CC(=O)c2c[nH]c3ccccc23)CC1", "inhibition": "-9.1% (inactive)"}, {"molecule": "CC(C)NC(=O)NCCCCCCS(C)=O", "note": "(stereo unspecified)", "inhibition": "-6.1% (inactive)"}, {"molecule": "CC(C)(C)C1CCC(OC(=O)CCC(=O)Nc2ccccc2)CC1", "note": "(stereo unspecified)", "inhibition": "-5.1% (inactive)"}, {"molecule": "Cc1n[nH]c(C)c1S(=O)(=O)N1CCCC(C(=O)NCC2COc3ccccc3O2)C1", "note": "(stereo unspecified)", "inhibition": "51.6% (active)"}, {"molecule": "CCOc1cc(N2CCOCC2)c(OCC)cc1NC(=O)c1ccc(C)s1", "inhibition": "-8.9% (inactive)"}, {"molecule": "CCOc1ccc(C(=O)NC2CCN(CC(=O)NCc3cccs3)CC2)cc1", "inhibition": "-4.7% (inactive)"}, {"molecule": "Cc1cc(NC(=O)CN2C(=O)NC(C)(CCc3ccccc3)C2=O)no1", "note": "(stereo unspecified)", "inhibition": "-3% (inactive)"}, {"molecule": "CN(C(=O)CSc1nncc2ccccc12)C1CCCCC1", "inhibition": "-7.3% (inactive)"}, {"molecule": "COc1cc(N/C=C2\\CC(=O)NC(C)=C2C#N)cc(OC)c1OC", "inhibition": "-1.1% (inactive)"}, {"molecule": "CC(C)(C)OC(=O)N1CCC(NC(=O)c2[nH]cnc2C(=O)N[C@@H](Cc2ccccc2)C(=O)OCc2ccccc2)CC1", "inhibition": "-3.5% (inactive)"}, {"molecule": "Cc1cc2c(cc1C)[n+](C)cn2CC(O)COCC1CC=CCC1", "note": "(stereo unspecified)", "inhibition": "-9.6% (inactive)"}, {"molecule": "Cc1cc(C)n2nc(SCC(=O)NC(=O)NCc3ccco3)nc2n1", "inhibition": "-9.4% (inactive)"}]}]}
